Results on 18 compounds are retold here after PubChem BioAssay (Tox21).

“And” between values parts separate entries of the source, which are not always exact repeats. Identical values can stand only once. The source made the active and inactive calls. Unless noted, calls come from the whole dose curve; as a rule, active = well fitted curve in the direction sought with a large enough effect in the repeat runs; inconclusive = weak or mixed curves; inactive = no such curve, though single readings can be large; an effect the other way counts as inactive or inconclusive.

A short description of test [1]: qHTS assay to identify small molecule antagonists of the glucocorticoid receptor (GR) signaling pathway - cell viability counter screen (AID 720693; note: nearly all actives have a fitted effect of over 55% in size; note: potency is the fitted concentration of half-maximal effect). (In general: qHTS replaces the single test concentration by a dilution series.)
Test [2] is described as follows: qHTS assay for identifying genotoxic compounds that show differential cytotoxicity against isogenic chicken DT40 cell lines with known DNA damage response pathways - wild type cell line (AID 743012). Note: nearly all actives have a fitted effect of over 60% in size. Note: potency is the fitted concentration of half-maximal effect. In a few lines: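 Cytotoxicity in repair-proficient parental chicken DT40 cells serves as the comparator for Rad54/Ku70- and Rev3-deficient lines. Cells were exposed to compounds for 40 h at 37 C/5% CO2, and ATP-based luminescence (CellTiter-Glo) measured viability.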

Test [3] is described as follows: qHTS assay for identifying genotoxic compounds that show differential cytotoxicity against isogenic chicken DT40 cell lines with known DNA damage response pathways - Rev3 mutant cell line (AID 743014). Note: nearly all actives have a fitted effect of over 55% in size. Note: potency is the fitted concentration of half-maximal effect.
Test [4] can be described thus: qHTS assay for identifying genotoxic compounds that show differential cytotoxicity against isogenic chicken DT40 cell lines with known DNA damage response pathways - Rad54/Ku70 mutant cell line (AID 743015). Note: nearly all actives have a fitted effect of over 60% in size. Note: potency is the fitted concentration of half-maximal effect.
Test [5] in a line: qHTS assay to identify small molecule antagonists of the androgen receptor (AR) signaling pathway - cell viability counter screen (AID 743033; note: nearly all actives have a fitted effect of over 45% in size; note: potency is the fitted concentration of half-maximal effect).
The nature of test [6]: qHTS assay to identify small molecule antagonists of the androgen receptor (AR) signaling pathway using the MDA cell line - cell viability counter screen (AID 743041; note: nearly all actives have a fitted effect of over 45% in size; note: potency is the fitted concentration of half-maximal effect). In a few lines:
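Compound exposure lasted 16 h at 37C in MDA-kb2 AR-luc cells stimulated with R1881. Protease-based CellTiter-Fluor reagent was applied for the final 30 min and fluorescence measured.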

Test [7] has as its system thyroid hormone receptor (rat, GH3 cells). As to the kind of experiment: qHTS assay to identify small molecule agonists of the thyroid receptor (TR) signaling pathway (AID 743066; calls by dose curve).
The target in test [8] is Estrogen receptor (Homo sapiens) (UniProt P03372). As to the kind of experiment: qHTS assay to identify small molecule antagonists of the estrogen receptor alpha (ER-alpha) signaling pathway (AID 743069; active = well fitted curve in the direction sought with a large enough effect in the signal ratio in the repeat runs, not every such curve was filed as active; inconclusive = weak or mixed curves, or effect the other way; inactive = no such curve, though single readings can be large or run the other way; the % refers to the signal ratio). In outline:
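In this cell-based reporter format, GripTite HEK293 cells harbouring ER-alpha-UAS-bla were grown overnight with 2% charcoal-stripped FBS, dosed with DMSO-dissolved compounds, then challenged with 17beta-estradiol. After 18 hr at 37C, beta-lactamase activity was detected by FRET fluorescence.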

The nature of test [9]: qHTS assay to identify small molecule antagonists of the estrogen receptor alpha (ER-alpha) signaling pathway - cell viability counter screen (AID 743074; calls by dose curve; note: nearly all actives have a fitted effect of over 45% in size; note: potency is the fitted concentration of half-maximal effect).
Test [10] has as its target Estrogen receptor (Homo sapiens) (UniProt P03372). As to the kind of experiment: qHTS assay to identify small molecule agonists of the estrogen receptor alpha (ER-alpha) signaling pathway (AID 743075; calls by dose curve; note: potency is the fitted concentration of half-maximal effect).
For test [11] the target is unchanged. Briefly: qHTS assay to identify small molecule agonists of the estrogen receptor alpha (ER-alpha) signaling pathway using the BG1 cell line (AID 743079). Note: nearly all actives have a fitted effect of over 20% in size. Note: potency is the fitted concentration of half-maximal effect. Conditions: BG1Luc4E2 cells, ERE-luciferase agonist, 22 h; activation: at 70.3 µM (top of the series).
The nature of test [12]: qHTS assay to identify small molecule antagonists of the estrogen receptor alpha (ER-alpha) signaling pathway using the BG1 cell line - cell viability counter screen (AID 743081).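 Note: compound given together with 17beta-estradiol as the ER stimulus; nearly all actives have a fitted effect of over 45% in size.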 Note: potency is the fitted concentration of half-maximal effect.
Test [13] is described as follows: qHTS assay to identify small molecule antagonists of the thyroid receptor (TR) signaling pathway - cell viability counter screen (AID 743064). Note: nearly all actives have a fitted effect of over 50% in size. In a few lines: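 Rat GH3 pituitary tumor cells stably expressing two TR response elements driving luciferase were plated, rested 4 h, then dosed with library compounds and T3 (1 nM final). After 23.5 h at 37 °C, CellTiter-Fluor was added for 30 min and fluorescence recorded.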

Test [14] is described as follows: qHTS assay to identify small molecule antagonists of the estrogen receptor alpha (ER-alpha) signaling pathway using the BG1 cell line (AID 743080; calls by dose curve;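 note: BG1 cells stimulated with 17beta-estradiol alongside compound; nearly all actives have a fitted effect of over 25% in size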). In a few lines: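 After 5 days in phenol-red-free 10% charcoal-stripped FBS medium, BG1-Luc-4E2 cells were seeded, left 24 h at 37 C, co-treated with compounds and 17beta-estradiol for 21.5 h, then assayed for viability and luciferase.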

The target in test [15] is Aromatase (Homo sapiens) (UniProt P11511). Briefly: qHTS assay to identify aromatase inhibitors (AID 743083). Note: nearly all actives have a fitted effect of over 55% in size. Note: potency is the fitted concentration of half-maximal effect.
A short description of test [16]: qHTS assay to identify small molecule antagonists of the thyroid receptor (TR) signaling pathway (AID 743065). Note: nearly all actives have a fitted effect of over 55% in size. Note: potency is the fitted concentration of half-maximal effect. In outline:
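GH3.TRE-Luc rat pituitary cells (two TREs driving luciferase) were dosed with compound, then stimulated with 1 nM T3 (final) for 23.5 h at 37 C. ONE-Glo luminescence was the read-out, with CellTiter-Fluor fluorescence as the cytotoxicity counter-screen.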

Sequence of Estrogen receptor (Homo sapiens) (P03372 whole entry, looked up): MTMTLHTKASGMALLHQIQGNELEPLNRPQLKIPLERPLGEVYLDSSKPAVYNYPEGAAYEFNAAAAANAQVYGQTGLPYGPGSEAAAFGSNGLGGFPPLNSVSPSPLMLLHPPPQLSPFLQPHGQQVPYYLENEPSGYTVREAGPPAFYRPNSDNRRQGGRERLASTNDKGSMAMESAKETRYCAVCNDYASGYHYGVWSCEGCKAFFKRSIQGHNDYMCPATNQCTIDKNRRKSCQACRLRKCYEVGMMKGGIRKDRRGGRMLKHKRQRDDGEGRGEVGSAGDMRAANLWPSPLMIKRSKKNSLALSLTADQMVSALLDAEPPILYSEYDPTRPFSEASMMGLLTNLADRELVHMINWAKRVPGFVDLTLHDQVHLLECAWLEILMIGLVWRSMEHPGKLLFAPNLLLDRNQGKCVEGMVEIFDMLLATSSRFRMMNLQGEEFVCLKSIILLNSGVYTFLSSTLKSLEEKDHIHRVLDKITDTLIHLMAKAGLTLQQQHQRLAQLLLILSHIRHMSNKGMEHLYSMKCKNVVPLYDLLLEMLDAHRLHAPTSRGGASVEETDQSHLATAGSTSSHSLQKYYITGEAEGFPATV
Sequence of Aromatase (Homo sapiens) (P11511 whole entry, looked up): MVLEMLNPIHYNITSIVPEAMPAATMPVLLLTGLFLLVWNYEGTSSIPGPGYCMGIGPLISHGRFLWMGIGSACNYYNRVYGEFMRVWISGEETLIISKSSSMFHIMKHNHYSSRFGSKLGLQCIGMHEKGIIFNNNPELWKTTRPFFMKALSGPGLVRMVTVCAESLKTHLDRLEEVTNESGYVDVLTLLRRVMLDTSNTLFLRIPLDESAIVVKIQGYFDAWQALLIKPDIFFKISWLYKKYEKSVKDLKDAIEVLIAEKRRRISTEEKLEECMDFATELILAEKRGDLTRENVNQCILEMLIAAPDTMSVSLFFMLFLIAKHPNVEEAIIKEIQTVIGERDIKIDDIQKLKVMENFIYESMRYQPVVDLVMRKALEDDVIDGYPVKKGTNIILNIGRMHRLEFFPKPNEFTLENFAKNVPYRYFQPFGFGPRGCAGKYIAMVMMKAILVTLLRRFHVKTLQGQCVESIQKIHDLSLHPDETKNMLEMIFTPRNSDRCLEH

On to `CCN(CC)C(=O)N[C@@H]1C=C2c3cccc4[nH]cc(c34)C[C@@H]2N(C)C1`, for which the Potency entry in [1], in [5], in test [6], in [7], in [8] and in [9] was “inactive” in each case. In addition, the Potency entry in test [10], in [11] and in test [12] was “inactive” in each case. Besides, the values for the Potency in test [2], in test [3] and in test [4] were 7.5 µM (active), 26.6 µM (active) and 16.8 µM (active), respectively.

With `CCc1cccc(C)c1N(C(=O)CCl)[C@@H](C)COC`, the Potency entry in test [1], in test [5], in [6], in test [13], in [9] and in test [12] was “inactive” in each case. In addition, the Potency is 13.7 µM (active) in test [2], 19.3 µM (active) in test [3] and 30.6 µM (active) in test [4].

With `ClC1=C(Cl)[C@]2(Cl)[C@@H]3[C@H]4C[C@H]([C@@H]5O[C@H]45)[C@@H]3[C@@]1(Cl)C2(Cl)Cl`, the Potency entry in test [1], in test [5], in [6], in test [7], in test [8] and in [9] was “inactive” each time. In addition, the Potency result in test [10], in test [11], in test [14], in test [12] and in [15] was “inactive” throughout. The Potency in test [2] was 29.8 µM (active) and 27.3 µM (active); in test [3] it was 9.68 µM (active); in test [4], 17.2 µM (active).

Take `ClSC(Cl)(Cl)Cl`: the Potency entry in test [1], in test [2], in test [3], in test [4], in test [5] and in test [6] was “inactive” in each case. For the same compound, the Potency result in test [13], in test [7], in test [8], in [9], in test [10] and in test [11] was “inactive” throughout. The Potency entry in test [14], in test [12] and in test [15] was “inactive” in each case.

Consider `CN=C=O`, for which the Potency entry in [1], in test [2], in test [3], in test [4], in test [5] and in [6] was “inactive” throughout. The Potency entry in [16], in [7], in [9], in test [12] and in test [15] was “inactive” in each case.

On to `O=[N+]([O-])c1ccc(Cl)c(Cl)c1Cl`, for which the Potency entry in test [1], in test [2], in [3], in [4], in test [5] and in [6] was “inactive” in each case. Further, the Potency entry in test [7], in test [8], in test [9], in test [11], in test [12] and in [15] was “inactive” throughout.

`CC(C)[C@@H](Nc1ccc(C(F)(F)F)cc1Cl)C(=O)OC(C#N)c1cccc(Oc2ccccc2)c1` (some centres undefined): the Potency entry in test [1], in test [2], in [3], in test [4], in [5] and in test [6] was “inactive” each time. The Potency entry in [16], in [7], in [8], in [9], in test [11] and in [14] was “inactive” throughout. Further, the Potency result in [12] and in test [15] was “inactive” each time.

Consider `O.O.O.O.O.O.O.O=S(=O)([O-])[O-].[Co+2]`, for which the Potency entry in test [1], in test [2], in test [3], in [4], in [5] and in test [6] was “inactive” throughout. Further, the Potency entry in test [13], in test [12] and in test [15] was “inactive” in each case.

Regarding `O=[N+]([O-])c1cc(C(F)(F)F)c(Cl)c([N+](=O)[O-])c1Nc1ncc(C(F)(F)F)cc1Cl`, the Potency in test [1] is 21.9 µM (active); in test [2] it was 0.0969 µM (active); in test [3], 0.137 µM (active); in [4], 0.137 µM (active); in test [5], 0.275 µM (active); in test [6], 15.4 µM (active). For the same compound, the Potency in test [16] was 2.17 µM (active); in test [9] it was 49 µM (active); in test [10], 49 µM [inconclusive] (active); in test [12], 68.6 µM (active); in test [15] it was 2.73 µM (active).

For `CCCN`, the Potency result in [1], in test [2], in test [3], in test [4], in test [5] and in test [6] was “inactive” throughout. Besides, the Potency result in [13], in [9], in test [12] and in test [15] was “inactive” in each case.

On to `N#CCCl`, for which the Potency result in [1], in test [2], in test [3], in [4], in test [5] and in test [6] was “inactive” in each case. For the same compound, the Potency entry in test [13], in test [7], in test [9], in test [14], in test [12] and in test [15] was “inactive” in each case. The Potency in test [11] was 28.4 µM (active).

For `CCCC[N+]1(C)CCCC1` (tested in a mixture with another compound), the Potency result in [1], in test [2], in [3], in test [4], in test [5] and in [6] was “inactive” throughout. The Potency result in test [13], in test [16], in [7], in test [9], in test [12] and in [15] was “inactive” throughout.

In the case of `CCC1(CC)C(=O)N=C(O)NC1=O`, the Potency result in test [1], in test [2], in test [3], in [4], in [5] and in test [6] was “inactive” in each case. For the same compound, the Potency result in [13], in test [7], in test [8], in test [9], in test [10] and in test [11] was “inactive” in each case. The Potency entry in [14], in [12] and in [15] was “inactive” in each case.

Take `CN/C(=N\[N+](=O)[O-])NCc1cnc(Cl)s1`: the Potency entry in test [1], in test [2], in [3], in [4], in test [5] and in test [6] was “inactive” in each case. The Potency result in [13], in [7], in [9], in [10], in test [11] and in test [12] was “inactive” in each case. In addition, the Potency entry in test [15] is “inactive”.

As to `CCn1cc[n+](C)c1` (tested in a mixture with another compound), the Potency result in [1], in test [2], in test [3], in [4], in [5] and in test [6] was “inactive” each time. The Potency entry in [13], in test [7], in [9] and in test [12] was “inactive” throughout.

On to `CCOC(=O)CCN(SN(C)C(=O)Oc1cccc2c1OC(C)(C)C2)C(C)C`, for which the Potency result in [1], in test [5], in test [6], in test [13], in test [16] and in [9] was “inactive” throughout. Further, the Potency entry in test [10], in test [11], in test [12] and in [15] was “inactive” throughout. Also, the Potency in test [2] is 17.2 µM (active); in test [3], 24.3 µM (active); in test [4], 21.7 µM (active).

As to `COc1ccc2c3c1O[C@H]1[C@H](O)CC[C@H]4[C@@H](C2)N(C)CC[C@@]341`, the Potency entry in [1], in [2], in [3], in test [4], in test [5] and in [6] was “inactive” each time. The Potency result in [13], in test [9], in [12] and in [15] was “inactive” each time.

In the case of `CC(=O)O.CC(=O)O.CC(=O)O.CC(=O)O.CC(=O)O.CC(=O)O.CC(=O)O.O.O.[Cr].[Cr].[Cr]`, the Potency entry in test [1], in test [2], in [3], in test [4], in test [5] and in [6] was “inactive” throughout. The Potency result in test [13], in test [7], in test [9], in [12] and in [15] was “inactive” each time.
